In PubChem BioAssay (Tox21) one finds outcome and Potency data, which are given here for 11 molecules.

“And” between values parts separate entries of the source, which are not always exact repeats. Equal values may be shown once. Records with an inconclusive call do not appear. A structure can be active in one record and inactive in another. The source made the active and inactive calls. Unless noted, calls follow the shape of the dose curve; as a rule, active = well fitted curve in the direction sought with a large enough effect in the repeat runs; inconclusive = weak or mixed curves; inactive = no such curve, though single readings can be large; an effect the other way counts as inactive or inconclusive.

A short description of test [1]: qHTS assay to identify small molecule agonists of the androgen receptor (AR) signaling pathway in the presence of an antagonist - cell viability counter screen (AID 1259379).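 Also: MDA-kb2 human breast cancer cells carrying an MMTV luciferase reporter; series mostly up to about 92 µM; nearly all actives have a fitted effect of over 25% in size.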 In short, it runs like this: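 Cells: MDA-kb2 (MMTV-luc, AR and GR elements), 3,000/well, 5 hr settle. Added: nilutamide 3.0uM final, then compounds (15 conc.). Incubation: 16 hr, 37C, no CO2. Read-out: CellTiter-Fluor, 1 hr, fluorescence.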

Test [2] in a line: qHTS assay to identify small molecule antagonists of the estrogen receptor beta (ER-beta) signaling pathway - cell viability counter screen (AID 1259382).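 Also: HEK293T cells carrying ER-beta-UAS-bla reporter stimulated with estradiol; series mostly up to about 92 µM; nearly all actives have a fitted effect of over 55% in size.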 A digest of the protocol:
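Cells: ER-beta-UAS-bla HEK293T, 2,000/well, 2% CS-FBS, 6 hr settle. Cpd + E2 (1nM final), 16 hr, 37C/5% CO2. Bla FRET substrate 2 hr RT, then CellTiter-Glo 30 min RT, luminescence.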

Test [3] can be described thus: qHTS assay to identify small molecule agonists or antagonists of the thyroid stimulating hormone receptor (TSHR) signaling pathway - wild type cell line counter screen (AID 1259384; calls by dose curve). A digest of the protocol:
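Wild-type Hek293 cells, 800/well, 18 h at 37C, then compound with Ro20-1724 for 30 min RT. cAMP by HTRF (cAMP-d2/anti-cAMP cryptate), 1 h RT, fluorescence read. 15 concentrations, triplicates.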

Test [4] concerns the target Thyrotropin receptor (Homo sapiens) (UniProt P16473). Briefly: qHTS assay to identify small molecule antagonists of the thyroid stimulating hormone receptor (TSHR) signaling pathway (AID 1259385; calls by dose curve; also: nearly all actives have a fitted effect of over 20% in size). In short, it runs like this: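 TSHR-HEK293 cells (800/well) plated 18 h, then compounds with Ro20-1724 and TSH at 1.5 ng/mL final, 30 min at room temperature. cAMP quantified by HTRF (cAMP-d2/anti-cAMP-cryptate, 1 h); 15 concentrations in triplicate.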

Test [5] is described as follows: qHTS assay to identify small molecule agonists of the estrogen receptor alpha (ER-alpha) signaling pathway in the presence of an antagonist - cell viability counter screen (AID 1259386).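 Also: series mostly up to about 92 µM; cells exposed to compounds for 22 h at 37 °C before the viability read; nearly all actives have a fitted effect of over 30% in size.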 In short, it runs like this: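 VM7Luc4E2, stripped-serum pre-culture 5 d; 24hr plating; +ICI-182,780 10.0nM final; cpds 15 conc, 22hr, 37C/5% CO2; CellTiter-Fluor added at 21hr, fluorescence 1hr later.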

The target in test [6] is Progesterone receptor (Homo sapiens) (UniProt P06401). Put plainly: qHTS assay to identify small molecule agonists of the progesterone receptor (PR) signaling pathway (AID 1346784; calls by dose curve; also: nearly all actives have a fitted effect of over 30% in size). A digest of the protocol:
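Fluorescence from LiveBLAzer B/G FRET substrate cleavage (2 hr, RT) reported PR activation in PR-UAS-bla HEK 293T cells treated 16 hr at 37C/5% CO2 with compounds; medium contained 2% charcoal-stripped FBS.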

For test [7] the target is unchanged. Put plainly: qHTS assay to identify small molecule antagonists of the progesterone receptor (PR) signaling pathway (AID 1346795; active = well fitted inhibition curve with a large enough effect in the signal ratio in the repeat runs, not every such curve was filed as active; the % refers to the signal ratio; also: potency is read from the fitted curve at half-maximal effect). In short, it runs like this:
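Fluorescence intensity measured 2 hr after adding beta-lactamase FRET substrate to PR-UAS-bla HEK293T cells that had been co-treated 16 hr with compound and 1 nM R5020 (final concentration) in 2% charcoal-stripped FBS.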

The nature of test [8]: qHTS assay to identify small molecule antagonists of the progesterone receptor (PR) signaling pathway - cell viability counter screen (AID 1346798). Also: series mostly up to about 92 µM; nearly all actives have a fitted effect of over 50% in size. In short, it runs like this: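 CellTiter-Glo luminescence; PR-UAS-bla HEK293T, 3,000 cells/well; compound + R5020, 16 hr, 37C/5% CO2; 30 min RT before read.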
The nature of test [9]: qHTS assay to identify small molecule agonists of the progesterone receptor (PR) signaling pathway - cell viability counter screen (AID 1346799; calls by dose curve; also: nearly all actives have a fitted effect of over 45% in size; also: potency is read from the fitted curve at half-maximal effect). A digest of the protocol: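 In parallel with the beta-lactamase readout, cytotoxicity toward PR-UAS-bla HEK293T cells was measured by CellTiter-Glo luminescence following 16 hr compound incubation in 2% charcoal-stripped FBS medium.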

The nature of test [10]: qHTS assay to identify small molecule antagonists of the TGF-beta/Smad signaling pathway - cell viability counter screen (AID 1346824). Also: nearly all actives have a fitted effect of over 50% in size. In short, it runs like this:
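SBE-bla HEK 293T cells, incubated overnight, then compound plus 0.25 ng/mL TGF-beta1 (stock added) for 5 hr at 37 C. Viability was read in the same wells by CellTiter-Glo luminescence after 30 min at room temperature.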

Test [11] is described as follows: qHTS assay to identify small molecule agonists of the TGF-beta/Smad signaling pathway - cell viability counter screen (AID 1346829). Also: top concentration of the series differs between compounds; nearly all actives have a fitted effect of over 45% in size. A digest of the protocol:
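HEK 293T SBE-bla line, 5 hr compound exposure at 37 C, multiplexed CellTiter-Glo viability read by luminescence.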

A short description of test [12]: qHTS assay to identify small molecule agonists of the TGF-beta/Smad signaling pathway (AID 1346859; active = well fitted activation curve with a large enough effect in the signal ratio in the repeat runs, not every such curve was filed as active; the % refers to the signal ratio; also: series mostly up to about 77 µM). In short, it runs like this:
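After overnight seeding, SBE-bla HEK 293T cells are dosed with compounds in DMSO and kept 5 hr at 37 C, 5% CO2. LiveBLAzer-type FRET substrate is then applied for 2 hr at room temperature.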

Test [13] has as its target Thyrotropin-releasing hormone receptor (Homo sapiens) (UniProt P34981). Put plainly: qHTS assay to identify small molecule antagonists of the thyrotropin-releasing hormone receptor (TRHR) signaling pathway (AID 1346877; active = well fitted inhibition curve with a large enough effect in the repeat runs, not every such curve was filed as active; also: series mostly up to about 51 µM). A digest of the protocol:
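Intracellular calcium fluorescence, read kinetically every second over 3 min, reports TRH-evoked signalling in HEK293 cells carrying TRHR. Test compounds were added 5 min ahead of a 1 nM TRH challenge.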

The target is the same in test [14]. Briefly: qHTS assay to identify small molecule agonists of the thyrotropin-releasing hormone receptor (TRHR) signaling pathway (AID 1346891; calls by dose curve; also: potency is read from the fitted curve at half-maximal effect;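 as to activation: HEK293 cells expressing TRHR with calcium dye readout; series mostly up to about 58 µM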). In short, it runs like this: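 Compounds were tested as agonists at 15 concentrations, in triplicate, on TRHR-Hek293 cells; calcium-sensitive dye fluorescence was recorded for 3 min following addition.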
Test [15] can be described thus: Human pregnane X receptor (PXR) small molecule agonists, qHTS cell viability counter screen (AID 1346977). Also: nearly all actives have a fitted effect of over 50% in size. A digest of the protocol: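 Viability counter screen: CellTiter-Fluor signal in PXR-Luc HepG2 cells, 24hr compound exposure, 37C, 5% CO2.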
Test [16] in a line: Caspase-3/7 induction in HepG2 cells by small molecules, qHTS assay (AID 1346978). Also: nearly all actives have a fitted effect of over 15% in size. In short, it runs like this:
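Wild-type HepG2 cells, 2,000/well, settled 5 hr at 37 C and 5% CO2, then compound-treated for 17 hr; caspase-3/7 activity read by luminescent Caspase-Glo 3/7 after 30 min at room temperature.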

Test [17] can be described thus: Caspase-3/7 induction in CHO-K1 cells by small molecules, qHTS cell viability counter screen (AID 1346979). Also: nearly all actives have a fitted effect of over 35% in size. Also: potency is read from the fitted curve at half-maximal effect. In short, it runs like this:
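Viability readout by fluorescence (CellTiter-Fluor) on wild-type CHO-K1 cells exposed for 16hr at 37C and 5% CO2 to compounds delivered in DMSO; reagent incubated 1hr before reading.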

Test [18] can be described thus: qHTS assay to identify small molecule agonists of the estrogen receptor beta (ER-beta) signaling pathway - cell viability counter screen (AID 1259380). Also: potency is read from the fitted curve at half-maximal effect; nearly all actives have a fitted effect of over 30% in size. In short, it runs like this:
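HEK293T ER-beta-UAS-bla; 2% CS-FBS; 6 hr pre-plate, 16 hr cpd at 37C/5% CO2; LiveBLAzer read first, then CellTiter-Glo 30 min RT, luminescence.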

Test [19] has as its target Androgen receptor (Homo sapiens) (UniProt P10275). Briefly: qHTS assay to identify small molecule agonists of the androgen receptor (AR) signaling pathway in the presence of an antagonist (AID 1259381; calls by dose curve; also: nearly all actives have a fitted effect of over 15% in size). In short, it runs like this: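 MDA-kb2 cells, 3,000/well, rested 5hr at 37C/0% CO2 → nilutamide 3.0uM final or buffer → compounds, 15 conc. → 16hr at 37C → ONE-Glo, 30min RT → luminescence.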

Test [20] concerns the target Estrogen receptor (Homo sapiens) (UniProt P03372). Put plainly: qHTS assay to identify small molecule agonists of the estrogen receptor alpha (ER-alpha) signaling pathway in the presence of an antagonist (AID 1259383; calls by dose curve; also: top concentration of the series differs between compounds; nearly all actives have a fitted effect of over 15% in size). A digest of the protocol:
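VM7Luc4E2, endog. ER-alpha + 4×ERE-luc; charcoal-stripped FBS, phenol red-free, 5 d; 24hr plating; +10.0nM ICI-182,780 (final); cpds 15 conc, 22hr, 37C/5% CO2; ONE-Glo luminescence.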

Chain of Thyrotropin-releasing hormone receptor (Homo sapiens) (P34981 whole entry, looked up): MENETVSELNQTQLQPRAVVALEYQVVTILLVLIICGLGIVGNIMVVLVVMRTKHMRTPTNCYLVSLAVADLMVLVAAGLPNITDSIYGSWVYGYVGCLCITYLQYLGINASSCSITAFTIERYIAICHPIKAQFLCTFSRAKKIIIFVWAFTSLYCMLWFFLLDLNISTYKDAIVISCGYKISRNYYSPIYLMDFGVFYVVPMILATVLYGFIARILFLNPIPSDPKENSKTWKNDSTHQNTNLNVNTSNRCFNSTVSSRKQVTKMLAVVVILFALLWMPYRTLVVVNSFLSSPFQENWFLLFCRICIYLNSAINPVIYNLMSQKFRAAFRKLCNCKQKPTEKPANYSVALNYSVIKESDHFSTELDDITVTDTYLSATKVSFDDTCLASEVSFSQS
Chain of Progesterone receptor (Homo sapiens) (P06401 whole entry, looked up): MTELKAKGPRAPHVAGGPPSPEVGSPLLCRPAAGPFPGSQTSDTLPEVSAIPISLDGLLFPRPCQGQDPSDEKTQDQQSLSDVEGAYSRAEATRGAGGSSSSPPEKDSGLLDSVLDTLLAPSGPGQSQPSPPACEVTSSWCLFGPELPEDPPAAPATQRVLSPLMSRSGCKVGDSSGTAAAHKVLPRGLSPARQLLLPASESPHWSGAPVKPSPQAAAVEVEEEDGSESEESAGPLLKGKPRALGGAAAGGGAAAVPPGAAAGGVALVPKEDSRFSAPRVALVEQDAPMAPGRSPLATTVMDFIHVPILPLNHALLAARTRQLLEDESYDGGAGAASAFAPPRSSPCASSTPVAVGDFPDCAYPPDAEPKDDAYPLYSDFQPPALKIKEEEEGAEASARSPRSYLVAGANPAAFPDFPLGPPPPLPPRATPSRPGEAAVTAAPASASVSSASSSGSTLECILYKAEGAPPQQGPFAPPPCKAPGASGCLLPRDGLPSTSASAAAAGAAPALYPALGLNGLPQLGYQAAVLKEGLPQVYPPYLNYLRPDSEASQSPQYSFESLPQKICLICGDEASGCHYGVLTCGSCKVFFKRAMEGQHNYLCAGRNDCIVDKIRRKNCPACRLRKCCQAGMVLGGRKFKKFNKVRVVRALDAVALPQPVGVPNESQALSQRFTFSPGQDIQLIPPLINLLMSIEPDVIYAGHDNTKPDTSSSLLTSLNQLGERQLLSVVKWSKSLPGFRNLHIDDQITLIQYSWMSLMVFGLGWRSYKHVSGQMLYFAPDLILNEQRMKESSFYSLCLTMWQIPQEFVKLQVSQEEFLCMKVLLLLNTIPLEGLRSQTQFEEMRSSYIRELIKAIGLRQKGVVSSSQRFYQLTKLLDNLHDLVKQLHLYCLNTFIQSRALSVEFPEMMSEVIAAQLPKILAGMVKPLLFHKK
Chain of Thyrotropin receptor (Homo sapiens) (P16473 whole entry, looked up): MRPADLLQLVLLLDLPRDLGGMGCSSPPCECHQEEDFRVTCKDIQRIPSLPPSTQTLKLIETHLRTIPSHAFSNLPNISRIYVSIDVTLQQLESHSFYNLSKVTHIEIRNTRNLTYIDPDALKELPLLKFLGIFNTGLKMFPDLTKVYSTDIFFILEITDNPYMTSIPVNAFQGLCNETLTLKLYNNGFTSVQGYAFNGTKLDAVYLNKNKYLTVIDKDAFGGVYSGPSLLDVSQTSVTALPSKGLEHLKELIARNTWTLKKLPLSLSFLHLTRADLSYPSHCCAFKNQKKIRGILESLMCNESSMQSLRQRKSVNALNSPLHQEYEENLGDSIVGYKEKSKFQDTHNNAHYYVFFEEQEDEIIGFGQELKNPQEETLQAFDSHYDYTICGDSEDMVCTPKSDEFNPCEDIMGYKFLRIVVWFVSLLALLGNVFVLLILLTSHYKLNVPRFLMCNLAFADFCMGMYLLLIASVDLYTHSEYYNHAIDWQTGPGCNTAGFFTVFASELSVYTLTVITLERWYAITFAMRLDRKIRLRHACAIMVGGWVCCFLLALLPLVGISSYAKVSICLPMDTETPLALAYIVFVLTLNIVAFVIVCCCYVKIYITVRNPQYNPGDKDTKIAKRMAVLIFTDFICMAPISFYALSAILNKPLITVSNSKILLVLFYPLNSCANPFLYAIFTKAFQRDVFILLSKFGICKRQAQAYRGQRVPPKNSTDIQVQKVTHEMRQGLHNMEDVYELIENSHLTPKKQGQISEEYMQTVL
Chain of Estrogen receptor (Homo sapiens) (P03372 whole entry, looked up): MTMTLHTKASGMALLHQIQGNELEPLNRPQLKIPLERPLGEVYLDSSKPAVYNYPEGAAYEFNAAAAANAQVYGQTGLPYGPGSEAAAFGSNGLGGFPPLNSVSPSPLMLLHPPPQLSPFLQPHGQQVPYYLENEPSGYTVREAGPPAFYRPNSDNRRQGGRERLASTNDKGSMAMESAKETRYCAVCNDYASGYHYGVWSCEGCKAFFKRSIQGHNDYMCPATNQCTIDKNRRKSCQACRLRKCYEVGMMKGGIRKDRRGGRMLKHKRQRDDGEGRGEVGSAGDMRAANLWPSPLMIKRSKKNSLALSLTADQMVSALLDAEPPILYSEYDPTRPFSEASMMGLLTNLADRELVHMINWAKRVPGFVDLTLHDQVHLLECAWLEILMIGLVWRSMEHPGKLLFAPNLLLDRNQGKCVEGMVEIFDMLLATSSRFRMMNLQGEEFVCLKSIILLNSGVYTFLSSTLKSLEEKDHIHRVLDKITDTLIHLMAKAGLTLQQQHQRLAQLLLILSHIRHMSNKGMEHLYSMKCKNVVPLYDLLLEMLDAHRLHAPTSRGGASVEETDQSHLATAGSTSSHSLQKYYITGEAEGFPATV
Chain of Androgen receptor (Homo sapiens) (P10275 whole entry, looked up): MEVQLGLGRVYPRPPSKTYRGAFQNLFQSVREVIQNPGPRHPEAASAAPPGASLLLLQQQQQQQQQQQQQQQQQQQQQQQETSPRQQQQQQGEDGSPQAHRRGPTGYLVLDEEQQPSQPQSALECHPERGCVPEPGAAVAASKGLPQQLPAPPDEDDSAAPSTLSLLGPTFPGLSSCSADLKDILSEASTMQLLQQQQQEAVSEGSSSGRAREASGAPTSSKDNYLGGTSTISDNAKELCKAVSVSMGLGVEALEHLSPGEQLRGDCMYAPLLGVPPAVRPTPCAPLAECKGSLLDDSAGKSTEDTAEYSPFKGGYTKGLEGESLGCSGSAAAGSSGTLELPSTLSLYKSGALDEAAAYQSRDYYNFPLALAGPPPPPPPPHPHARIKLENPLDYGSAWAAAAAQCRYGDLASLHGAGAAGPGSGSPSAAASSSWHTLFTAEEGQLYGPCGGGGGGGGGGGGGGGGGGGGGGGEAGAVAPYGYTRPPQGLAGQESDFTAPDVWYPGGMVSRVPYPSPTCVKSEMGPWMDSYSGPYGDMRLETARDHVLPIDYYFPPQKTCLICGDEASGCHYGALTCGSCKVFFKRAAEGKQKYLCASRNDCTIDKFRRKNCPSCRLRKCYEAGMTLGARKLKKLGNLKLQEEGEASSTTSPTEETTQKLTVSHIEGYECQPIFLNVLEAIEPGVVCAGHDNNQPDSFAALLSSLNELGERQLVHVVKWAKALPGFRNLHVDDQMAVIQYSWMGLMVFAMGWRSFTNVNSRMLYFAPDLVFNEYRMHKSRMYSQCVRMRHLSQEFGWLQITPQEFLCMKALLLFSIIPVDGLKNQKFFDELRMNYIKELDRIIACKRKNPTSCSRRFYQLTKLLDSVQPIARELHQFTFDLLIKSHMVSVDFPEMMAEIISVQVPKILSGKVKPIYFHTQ

Take `C=CCO`: the outcome in test [1], in test [3], in [5], in test [6], in [11] and in [13] was inactive. Besides, the call in test [16] was inactive. For the same molecule, the Potency entry in test [2], in [4], in test [7], in test [8], in [9] and in test [10] was “inactive” throughout. In addition, the Potency result in [12], in test [15] and in [17] was “inactive” throughout. In addition, the Potency entry in test [14] was “inactive and 8.71 µM (active)”.

As to `CCCC1COC(Cn2cncn2)(c2ccc(Cl)cc2Cl)O1` (stereo not given), the Potency is 61.1 µM (active) in test [18]; 17.5 µM (active) in test [7]; 62.3 µM (active) and 68.6 µM (active) in test [17]. Moreover, the result in test [19], in test [3], in test [5], in test [6] and in [11] was inactive. Further, the Potency result in [2], in test [20], in [4], in test [12] and in test [14] was “inactive” throughout.

With `Nc1ccc(Br)cc1`, the result in test [1], in test [3], in [5], in [6], in test [11] and in [16] was inactive. Also, the Potency entry in test [2], in [20], in [4], in test [8], in test [10] and in test [12] was “inactive” in each case. For the same molecule, the Potency entry in test [14], in test [15] and in test [17] was “inactive” throughout. Moreover, the Potency is 61 µM (active) in [7]; 27.3 µM (active) and inactive in test [9].

As for `C#CC(C)(C)NC(=O)c1cc(Cl)cc(Cl)c1`, the outcome in test [1], in test [3], in [5], in test [6] and in test [11] was inactive. The Potency result in test [2], in test [4], in test [7], in test [8], in test [9] and in [10] was “inactive” throughout. For the same molecule, the Potency entry in test [12], in test [14], in test [15] and in test [17] was “inactive” throughout.

For the molecule `CCc1cccc(C)c1N(C(=O)CCl)C(C)COC` (stereo not given), the result in test [1], in [3], in [5], in test [6], in test [11] and in [16] was inactive. The Potency entry in [2], in [4], in [8], in [9], in test [10] and in [12] was “inactive” in each case. The Potency entry in test [14], in test [15] and in test [17] was “inactive” each time.

For `CC1OC(C)OC(C)O1` (stereo not given), the outcome in test [1], in test [5], in test [6] and in test [11] was inactive. Moreover, the Potency entry in [2], in [7], in [8], in [9], in [10] and in test [12] was “inactive” throughout. Also, the Potency entry in test [15] and in test [17] was “inactive” each time.

For `O=C(O)c1ccccn1`, the outcome in [1], in test [5], in [6], in [11] and in test [16] was inactive. Further, the Potency result in test [2], in test [20], in test [7], in test [8], in test [9] and in test [10] was “inactive” each time. For the same molecule, the Potency result in test [12], in test [15] and in test [17] was “inactive” throughout.

Take `CCOC(=O)c1ccccc1C(=O)OCC`: the result in test [1], in [3], in test [5], in [6], in [11] and in [13] was inactive. The molecule was classed as inactive in test [16]. Further, the Potency entry in test [2], in [20], in test [4], in [7], in test [8] and in test [9] was “inactive” throughout. The Potency result in test [10], in test [12], in [14], in test [15] and in test [17] was “inactive” in each case.

As for `CC(Oc1ccc(Cl)cc1Cl)C(=O)O` (stereo not given), the outcome in test [1], in [3], in test [5], in test [6], in [11] and in test [13] was inactive. Also, the molecule was called inactive in [16]. For the same molecule, the Potency result in test [2], in test [20], in test [4], in [7], in [8] and in test [9] was “inactive” in each case. Besides, the Potency entry in test [10], in test [12], in test [14], in [15] and in test [17] was “inactive” throughout.

Consider `CCCCCCCCCl`, for which the outcome in test [1], in test [5], in test [6], in test [11] and in [13] was inactive. Moreover, the Potency entry in test [2], in [20], in [8], in [9], in test [10] and in test [12] was “inactive” in each case. Moreover, the Potency entry in test [14], in test [15] and in test [17] was “inactive” each time.

Regarding `Cc1ccc(N)cc1Cl`, the result in [1], in [3], in test [5], in test [6], in [11] and in [16] was inactive. Besides, the Potency result in [2], in [20], in test [4], in [7], in test [8] and in test [9] was “inactive” each time. For the same molecule, the Potency entry in test [10], in test [12], in test [14], in test [15] and in [17] was “inactive” throughout.
